GRIN3A LBD mod: binders of NR3A ligand-binding domain, primary screen, biophysical, differential scanning fluorimetry, uHTS; Glutamate receptor ionotropic, NMDA 3A (GRIN3A) ligand-binding domain; hit rate 2.5% among 340,000; Tm shift relative to glycine control, % at 25 µM; AID 1259313, 2017; NR3A LBD differential scanning fluorimetry, Tm shift; 0% = protein alone, 100% = glycine-bound protein;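 active = melting temperature shift of at least 10% of the positive control shift, at one fixed dose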
MPTP block: mitochondrial permeability transition pore inhibitors, primary screen, biochemical, isolated mouse mitochondria, absorbance | Ca2+ swelling absorbance, 30 min | AID 602449, 2012 | inhibition, % at 10 µM | hit rate 1.4% among 360,000;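 active = inhibition of 50% or more, scaled per plate between neutral and stimulator controls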;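 also: 0% = DMSO wells given calcium and 100% = 1 mM EGTA wells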
pCIP destab: p/CIP-EGFP fusion destabilizers, primary screen, fluorescence, F442A cells. Q05BA5. 16 h. decrease of EGFP signal, % at 10 µM. hit rate 0.01% among 290,000. AID 1984, 2009;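 active = EGFP signal decrease of at least 30% at 10 µM or well 3 SD below plate mean, unless failing retest; inactive = the rest, including hits failing retest or dose response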
Target sequence (Q05BA5 1-1403): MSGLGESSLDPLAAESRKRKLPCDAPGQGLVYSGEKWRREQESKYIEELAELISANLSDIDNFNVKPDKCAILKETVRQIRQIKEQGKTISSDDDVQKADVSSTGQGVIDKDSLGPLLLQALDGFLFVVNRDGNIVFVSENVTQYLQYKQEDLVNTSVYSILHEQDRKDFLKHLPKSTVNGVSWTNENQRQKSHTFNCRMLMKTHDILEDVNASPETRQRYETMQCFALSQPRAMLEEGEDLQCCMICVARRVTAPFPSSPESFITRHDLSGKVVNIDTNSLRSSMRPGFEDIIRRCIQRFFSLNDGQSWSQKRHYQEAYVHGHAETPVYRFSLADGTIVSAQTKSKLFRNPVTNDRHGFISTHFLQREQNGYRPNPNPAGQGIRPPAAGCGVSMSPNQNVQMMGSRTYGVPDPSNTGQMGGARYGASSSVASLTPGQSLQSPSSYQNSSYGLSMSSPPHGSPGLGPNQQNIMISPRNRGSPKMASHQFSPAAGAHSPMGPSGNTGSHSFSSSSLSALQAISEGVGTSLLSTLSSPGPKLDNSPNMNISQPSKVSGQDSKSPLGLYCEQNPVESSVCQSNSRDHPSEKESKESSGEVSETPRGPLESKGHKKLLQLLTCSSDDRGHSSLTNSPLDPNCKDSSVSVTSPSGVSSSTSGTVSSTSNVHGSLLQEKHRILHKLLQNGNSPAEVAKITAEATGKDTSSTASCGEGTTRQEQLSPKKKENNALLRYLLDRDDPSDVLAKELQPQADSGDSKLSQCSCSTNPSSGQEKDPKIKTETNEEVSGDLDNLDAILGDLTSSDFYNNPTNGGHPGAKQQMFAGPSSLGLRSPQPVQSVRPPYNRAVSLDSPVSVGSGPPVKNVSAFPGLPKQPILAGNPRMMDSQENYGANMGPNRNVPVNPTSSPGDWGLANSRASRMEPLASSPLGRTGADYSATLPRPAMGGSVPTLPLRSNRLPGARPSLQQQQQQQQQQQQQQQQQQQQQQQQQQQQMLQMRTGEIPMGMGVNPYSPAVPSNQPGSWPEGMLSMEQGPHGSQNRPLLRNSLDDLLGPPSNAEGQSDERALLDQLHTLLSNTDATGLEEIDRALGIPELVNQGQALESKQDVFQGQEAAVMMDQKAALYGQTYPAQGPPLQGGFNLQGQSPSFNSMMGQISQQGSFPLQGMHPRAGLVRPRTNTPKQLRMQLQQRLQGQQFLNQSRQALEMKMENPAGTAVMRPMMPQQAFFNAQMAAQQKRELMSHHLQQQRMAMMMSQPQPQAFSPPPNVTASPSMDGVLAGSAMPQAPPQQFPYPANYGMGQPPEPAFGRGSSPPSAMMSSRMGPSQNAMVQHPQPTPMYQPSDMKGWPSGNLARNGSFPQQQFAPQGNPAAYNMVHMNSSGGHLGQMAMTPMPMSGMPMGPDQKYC
FAS TE block: FAS thioesterase domain inhibitors, primary screen, biochemical, fluorescence intensity, uHTS; hit rate 0.67% among 360,000; recombinant FAS-TE, OMFH fluorogenic substrate, fluorescence endpoint; inhibition, % at 15 µM; Fatty acid synthase (Homo sapiens), P49327; AID 602261, 2012;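 active = compounds whose normalised, plate-corrected inhibition of enzyme fluorescence in the single-dose primary screen is 50% or more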;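 also: 0% = DMSO with enzyme and 100% = substrate without enzyme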
MIN6 prolif: inducers of MIN6 beta-cell proliferation, primary screen, ATP luminescence, uHTS. proliferation, % at 10 µM. AID 2380, 2010. hit rate 0.29% among 330,000. MIN6 cells proliferation, ATPlite luminescence, 48 h; cells starved in 0.2% serum; 100% = growth in 10% serum;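 active = compounds whose signal lies at least 3.5 SD above the mean of all wells on their plate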;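 also: 0% = DMSO-treated cells in low-serum medium and 100% = 10% serum control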
* marks the source's active call; other numbers are inactive results. An excerpt weighted towards active compounds, which were near 4.1% of everything screened.

How did Oc1ccc(C=NNc2nc3ccccc3s2)c(O)c1 do in these assays?
GRIN3A LBD mod: 37.6*; MPTP block: 2.0; FAS TE block: 15.1

Results for Cc1cc(C)cc(OCC(=O)OCC(=O)NCc2cccs2)c1 ?
GRIN3A LBD mod: 16.1*; MPTP block: 0.4; pCIP destab: -0.9; FAS TE block: -6.1; MIN6 prolif: 1.7

How did Cc1ccc(CCNC(=O)C2CCC(CNc3c(N4CCCC4)c(=O)c3=O)CC2)cc1 (stereo unspecified) do in these assays?
GRIN3A LBD mod: 16.8*; MPTP block: -0.4; pCIP destab: -23.0; FAS TE block: -0.9; MIN6 prolif: -0.9

Results for COc1ccc(-c2oc(=O)c3cc(OC)c(OC)cc3c2C#CC2(O)CCCCC2)cc1 ?
GRIN3A LBD mod: 12.9*; MPTP block: -0.8; FAS TE block: -8.3; MIN6 prolif: -2.0

Results for CCOc1ccc(OCCCCNC(C)(C)C)cc1 ?
GRIN3A LBD mod: -1.2; MPTP block: 0.2; pCIP destab: -21.3; FAS TE block: -14.0; MIN6 prolif: 3.0

How did Cc1ccc(Nc2nc(-c3sc(NC(=O)c4ccc([N+](=O)[O-])cc4)nc3C)cs2)cc1 do in these assays?
pCIP destab: -3.6; MIN6 prolif: -4.2

What do the screens show for `Cc1cc2nc(-c3ccc(C#N)cc3)c(Cc3ccsc3)n2c(C)c1Br`?
MPTP block: -0.2; FAS TE block: 14.3

Results for COc1cc(/C=C/C(=O)OCC(=O)NCc2ccco2)ccc1OC(F)F ?
GRIN3A LBD mod: 14.1*; MPTP block: 0.6; pCIP destab: -1.7; FAS TE block: 3.6; MIN6 prolif: -1.9

What do the screens show for `O=C(c1ccc2c(c1)[nH]c(=S)n1c3ccccc3nc21)N1CCN(c2ncccn2)CC1`?
GRIN3A LBD mod: 11.1*; MPTP block: 2.8; pCIP destab: -6.3; FAS TE block: 3.7; MIN6 prolif: 0.2

What do the screens show for `CCOc1cc(/C=N/NC(=O)c2nnn(-c3nonc3N)c2C)ccc1OCc1ccc(F)cc1`?
GRIN3A LBD mod: 15.4*; MPTP block: 0.5; pCIP destab: 0.0; FAS TE block: -6.2; MIN6 prolif: 0.2

Results for O=C(Nc1cc(-c2ccccc2)cs1)c1ccco1 ?
GRIN3A LBD mod: 12.3*; MPTP block: 1.8; FAS TE block: 9.9; MIN6 prolif: -4.2

How did COc1ccc(/C=N/n2cnc3c(sc(=S)n3-c3ccccc3)c2=O)cc1 do in these assays?
GRIN3A LBD mod: 16.3*; MPTP block: 0.8; pCIP destab: 6.2; FAS TE block: 3.3; MIN6 prolif: 0.1

What do the screens show for `CC(=O)c1cccc(NC(=S)N2CCC(Cc3ccccc3)CC2)c1`?
GRIN3A LBD mod: -4.8; MPTP block: -1.3; pCIP destab: -5.1; FAS TE block: 23.2; MIN6 prolif: -3.2

What do the screens show for `COc1ccc(-c2c(C(=O)c3ccccc3)[nH]c(N)c2C(=O)c2ccc(Br)cc2)cc1OC`?
MPTP block: 1.0; FAS TE block: 14.1

What do the screens show for `CC(=O)Nc1nnc(SCC(=O)c2ccc3c(c2)Cc2ccccc2-3)s1`?
GRIN3A LBD mod: 14.9*; MPTP block: 1.9; pCIP destab: -7.5; FAS TE block: -4.1; MIN6 prolif: 0.0

What do the screens show for `O=[N+]([O-])c1ccc(Cl)c2cccnc12`?
GRIN3A LBD mod: 12.2*; MPTP block: -0.4; pCIP destab: 11.8; FAS TE block: -4.3; MIN6 prolif: -3.8

Results for CCNC(=O)NC(=O)c1csc([N+](=O)[O-])c1 ?
GRIN3A LBD mod: -0.5; MPTP block: 3.1; pCIP destab: -6.2; FAS TE block: -4.6; MIN6 prolif: -1.6

How did COc1ccc(Cl)cc1-c1cc(C(=O)N[C@H](C)c2ccccc2)[nH]n1 do in these assays?
MPTP block: -0.5; FAS TE block: 9.4

Results for COc1ccc(C(=O)Nc2ccc(Nc3ccccc3)cc2)cc1Br ?
GRIN3A LBD mod: 24.3*; MPTP block: 3.9; FAS TE block: 26.2; MIN6 prolif: -2.6

What do the screens show for `Cc1ccc2nc(/C(C#N)=C/c3ccc(-c4cccc([N+](=O)[O-])c4)o3)[nH]c2c1`?
GRIN3A LBD mod: 13.3*; MPTP block: 9.3; pCIP destab: -47.9; FAS TE block: -13.9
